Source: PubChem (National Center for Advancing Translational Sciences (NCATS))
Pf Dd2 growth: inhibitors of Plasmodium falciparum Dd2 growth. P. falciparum Dd2 growth, SYBR Green, 72 h. Potency, µM (series often up to 28.9 µM), for inactives: at the top dose activity, negative = inhibition, hits mostly inhibitors. 120,000 tested, 4.3% active. AID 1347417; active means well fitted inhibition curve with a large enough effect;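 further: plate controls were DMSO vehicle for no effect and reference drug for full effect; nearly all actives have a fitted effect of over 65% in size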
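Infected erythrocytes (Dd2, 0.3% parasitemia, 2.5% hematocrit final) are added to compound in RPMI-1640/Albumax II medium, grown 72 h at 37C in low oxygen, then lysed with saponin/Triton-X containing SYBR Green and read by fluorescence.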
The depositor's hits bear a star; i = inactive; [ ] = remark or other dose. The sample as a whole holds a higher share of hits than the screen did. Potency means the concentration at half of the fitted maximal effect.

SMILES	Pf Dd2 growth
Cc1nc(N2CCC(NC(=O)c3ccccn3)CC2)cc(C(F)(F)F)n1	-14.2%
COc1ccc(C(=O)Nc2ccc(-c3noc([C@@H]4CCCN4Cc4ccccc4C)n3)cn2)cc1	-19.8%
COCc1cc(CNC(=O)C2(Oc3ccc(Cl)cc3)CCNCC2)[nH]n1	10.3%
O=C(N[C@@H](CO)c1ccccc1)c1cc(COc2cccc(F)c2)[nH]n1	-10.4%
CN(C)C(=O)c1ccc(-c2nnc3ccc(NC(=O)C4CCC4)cn23)cc1	3.98µM*
COCCCNc1oc(-c2ccc(COc3ccccc3C)o2)nc1C#N	-27.2%
O=C1CC(c2ccccc2)N(C(=O)C2CCCCC2)CCCCCCN1 (configuration not stated)	i
COCCOc1cc(C)c2c(c1C)C[C@H]([C@H](C)C(=O)Nc1ccccn1)CC2	12.6µM*
NC(=O)CO[C@@H]1CO[C@H]2[C@@H]1OC[C@@H]2NS(=O)(=O)c1cccs1	-13.6%[44.1 µM]
O=C(c1ccccc1Cl)N1CCN(c2nc3ncccc3o2)CC1	8.5%
Fc1ccccc1Nc1c2c(nc3ccccc13)CCC2	-22.1%
O=C1CCN(S(=O)(=O)c2ccccc2)CCCN(C(=O)Cc2c[nH]c3ccccc23)CCN1	-28.0%
CN(C(=O)c1ccnc(-c2nnc3ccc(N4CCOCC4)nn23)c1)c1ccccc1	-10.9%[44.1 µM]
COc1ccc(-n2nc(C3CCN(Cc4ccc(C#N)cc4)CC3)[nH]c2=O)cc1	i
O=C1CCN(C(=O)CCc2c[nH]c3ccccc23)CCCCCCN1	-8.8%
Cc1ccc(/C=C(\C#N)c2nc3ccccc3c(=O)[nH]2)cc1	13.1%
COCC1CN(C(C)=O)CC12CCN(C(=O)CCCc1ccccc1)CC2 (configuration not stated)	i
CCc1nnc(N2CCCC3(CCC(=O)N(Cc4ccccc4)C3)C2)s1 (configuration not stated)	-4.0%
O=C(Nc1ccc(Br)cc1)c1ccc(F)c(S(=O)(=O)NC2CCCCCC2)c1	1.26µM*
COCCN1C(=O)CS(=O)(=O)C12CCN(C(=O)c1sccc1C)CC2	-14.6%
CCOC(=O)c1c(C)oc2nc(C)nc(NCc3ccc(OC)cc3OC)c12	-1.1%
COc1ccc(CNC(=O)NCCc2noc(-c3ccncc3)n2)cc1	-24.7%
NCCc1cccc(CN2CCCC(COc3ccccc3F)C2)c1 (configuration not stated)	2µM*
CCNC(=O)N1C[C@@H](Oc2ccccc2)C[C@@H]1C(=O)N1CCOCC1	-1.2%
Cc1ccc(OCC(=O)N2CCC3(CC2)CCC(O)(CN(C)C)CC3)cc1	-8.3%
SMILES	Pf Dd2 growth
Cc1cccc(CC(=O)NCCC2CCN(C(=O)Nc3ccccc3)CC2)c1	-11.5%
CCN(CC)Cc1ccc2c(c1)CNCCO2	-24.4%
Cn1cc(S(=O)(=O)c2cccc(Cl)c2)c(=O)c2cc(F)c(N3CCN(c4ccccc4)CC3)cc21	-0.5%
CCc1ccc(CN(Cc2ccco2)c2cnc(S(C)(=O)=O)nc2C(=O)Nc2cccc(C)c2)cc1	11.2µM*
COc1cccc(CC(=O)N2CCCC(c3noc(COc4ccccc4F)n3)C2)c1 (configuration not stated)	i
CCN(CC)C(=O)C1=C(C)Nc2nc3ccccc3n2C1c1ccc(Cl)cc1 (configuration not stated)	-10.4%
Cc1ccc(NC(=O)c2c(C)oc3ccc(O)c(CN4CCCCCC4)c23)cc1	0.631µM*
O=C1[C@@H]2C[C@@H](CN2C(=O)c2ccccc2)Oc2ccccc2N1Cc1ccccc1	-12.1%[44.1 µM]
Cn1c(CNCC2(COc3cccnc3)C[C@@H](O)[C@@H](O)C2)nc2ccccc21 (some centres not stated)	5.1%
CCN(CC)[C@H]1[C@@H]2OC[C@@H](O2)[C@@H](NCC2CCCCC2)[C@@H]1O	10µM*
CC(=O)Nc1cccc(NC(=O)Cc2csc(COc3cccc(C)c3)n2)c1	-1.0%
CO[C@H]1[C@H](NC(=O)CCOc2ccccc2)c2ccccc2C12CCNCC2	-8.5%
CC(=O)NCCCC(=O)N1CCOC2(CCN(C(=O)CCCN)CC2)C1	-3.8%
O=C1NCc2ccccc2CC12CCN(Cc1cc(F)ccc1F)CC2	0.5%
O=C(/C=C/c1ccccc1)Nc1cc(-c2nc3ccccc3o2)ccc1Cl	15.2%
CCc1nc2ccc(C(=O)NCCc3ccc(OC)c(OC)c3)cc2nc1CC	8.4%
COc1cccc(-c2cn3c(n2)N(C(=O)C2CCCC2)CCC3)c1	8.91µM*
CCCS(=O)(=O)N[C@H]1CO[C@H]2[C@@H]1OC[C@H]2OC(=O)Nc1ccc(OC)cc1	14.2%[44.1 µM]
Nc1cccn2nc(C3CCC3)nc12	-16.4%
COc1ccc(CNC(=O)C[C@@H]2CCNC[C@@H]2Cc2cc(-c3ccc(C(C)(C)C)cc3)on2)cc1	-17.8%
Cc1ccsc1C(=O)N1CCc2nnc([C@@H]3C[C@@H](O)CN3C)n2CC1	0.5%
COc1ccc(-c2nc3c(C)cccc3cc2CN2CC[C@@H](O)C2)cc1	-25.2%
COc1cccc(NC(=O)CSc2nc(-c3ccccc3)nc3c2Cc2cc(Cl)ccc2O3)c1	25.0%
COCC(c1ccccn1)N(C)C(=O)c1cc(S(N)(=O)=O)ccc1F (configuration not stated)	14.1%
O=C(N[C@H]1CCN2C(=O)c3cc(-c4ccccc4F)ccc3NC(=O)[C@H]12)c1cnccn1	5.62µM*
SMILES	Pf Dd2 growth
CCC(=O)Oc1ccc(/C=C(\C#N)c2nc3ccccc3[nH]2)cc1OC	-11.9%
CN[C@H](C(=O)N[C@@H]1C=C(C(=O)N[C@H]2CCCNC2=O)C[C@@H](O)[C@@H]1O)C(C)C	17.1%[44.1 µM]
CNC(=O)[C@@H]1CN(C(=O)c2cncc(Br)c2)C[C@H]1CO	7.8%
CCC(=O)C1=C(c2ccc(F)cc2)N(C(=O)CC)n2c(nnc2-c2ccc(OC)cc2)S1	3.16µM*
CCOc1ccccc1CNC(=O)c1nnn2cc(C)[nH]c(=O)c12	8.91µM*
Cc1noc(C)c1-c1cc2cc(C(C)C)oc2c(-c2c(C)noc2C)n1	-20.6%[44.1 µM]
COc1ccc2nc(C[C@@H]3C[C@@H](C(C)C)[C@H](CNCc4ccccn4)C=C3C)[nH]c2c1	0.631µM*
CCN1C(=O)COC[C@@H]1[C@H](O)c1ccc(NC(=O)COc2ccccc2)cc1	-8.2%[44.1 µM]
N#Cc1cccc(NC(=O)c2ccc3c(c2)N(Cc2cccc(Cl)c2)C(=O)c2ccccc2S3(=O)=O)c1	2.24µM*
CCOC(=O)C1CCN(c2nc3ccccc3nc2Cl)CC1	i
CC(C)CN1C(=O)c2cccn2CC1C(=O)NCCCN1CCN(C)CC1 (configuration not stated)	17.4%
Cc1ccc(CNC(=O)N2c3ccccc3CC2c2nc(C3CC3)no2)cc1 (configuration not stated)	6.5%[5.79 µM]
COc1cccc(C2=CC(c3cc(Br)ccc3F)n3nnnc3N2)c1 (configuration not stated)	-5.4%
COCCn1ncc(N2CCC(C(=O)NCc3ccc(OC)c(OC)c3)C2)cc1=O (configuration not stated)	-12.0%
CCN1CCN(CCCNC(=O)c2cnn(-c3ccc(OC)cc3)c2C2CCN(C(=O)OC(C)(C)C)CC2)CC1	-24.9%
